Hit rate of the full screen: of about 52,000 compounds, about 4,300 (8.3%) were called active. Cut-off read from the data, not from the text of the source: active = survival mostly below about 52% (no sharp cut-off); inactive = mostly above about 56%. This excerpt belongs to a sample that is enriched for actives.
What follows are compounds tested on DeltatarO mutant (assay: S. aureus survival, RN4220 and DeltatarO strains – OD600, teichoic acid synthesis inhibitors, primary screen (AID 463173)). Conditions: S. aureus RN4220 wild type/DeltatarO growth, OD600, 18 h, active compounds read low, screened at 18.75 µg/mL (by protocol).

Compound | survival
Cc1ccccc1CN(Cc1ccco1)C(=O)c1cc2ccccc2oc1=O | 44% (active)
O=C(Nc1ccc(C(=O)N2CCN(c3ccccc3)CC2)cc1)c1nsc2ccccc12 | -1% (active)
CCOc1ccc(CN(C(=O)c2nc(SC)ncc2Cl)C2CCS(=O)(=O)C2)cc1 (centres undefined) | 88% (inactive)
CCOc1ccc(CNC(=O)c2ccc3[nH]c(C)c(C)c3c2)cc1OC | 67% (inactive)
COc1ccccc1N1CCN(C(CNC(=O)C(=O)NCCN(C)C)c2cccnc2)CC1 (centres undefined) | 69% (inactive)
CCOc1ccc(NS(=O)(=O)c2ccc3[nH]cc(C(=O)NCCOC)c(=O)c3c2)cc1 | 72% (inactive)
O=C(O)c1cc(-n2c(/C=C\c3ccc(F)cc3)nc3ccccc3c2=O)ccc1Cl | 94% (inactive)
Cc1ccccc1Cn1c(C)c(CNCc2ccccc2)c(C(=O)O)c1C | 84% (inactive)
CCOc1ccccc1CNC(=O)CC(C)n1ccc(C)n1 (centres undefined) | 77% (inactive)
CC(=O)c1ccc(N2CCN(C(=O)C3CCN(S(=O)(=O)c4cn(C)cn4)CC3)CC2)cc1 | 69% (inactive)
Cc1ccc(Cn2cc(CCC(=O)NC3CCC(C)CC3)c3ccccc32)cc1 (centres undefined) | 74% (inactive)
CC(C)(C)C1CCc2c(sc3nc(-c4cc5cc(Cl)ccc5oc4=O)[nH]c(=O)c23)C1 (centres undefined) | 83% (inactive)
CCOC(=O)c1ccc(NC(=O)C(CC)Sc2nc3ccncc3[nH]2)cc1 (centres undefined) | 128% (inactive)
COc1cccc(NS(=O)(=O)c2ccc3[nH]cc(C(=O)NC4CCCCC4)c(=O)c3c2)c1 | 35% (active)
Cc1ccc(Cn2c(=O)c3ccccc3n3c(-c4ccccc4)nnc23)cc1 | 86% (inactive)
COc1cc(OC)c(NC(=O)N2CCCn3nc(C)cc32)cc1Cl | 47% (active)
Clc1ccccc1CSc1nnc(C2CCNCC2)o1 | 89% (inactive)

Compound | survival
COc1cc(C=Nc2ccc3[nH]c(=O)[nH]c3c2)ccc1OC(C)=O | 85% (inactive)
COc1cc2[nH]c(=O)c(C(=O)NC3CCCC3)c(O)c2cc1OC | 98% (inactive)
CCCCOc1ccc(CN2C(=O)C(=O)c3cc(Br)cc(C)c32)cc1OC | 49% (inactive)
Cc1ccc(C(=O)Nc2cccc(C(=O)O)c2)cc1S(=O)(=O)N1CCCC1 | 81% (inactive)
O=C(NC1CCCCC1)N1CCN(c2ccccn2)CC1 | 94% (inactive)
CCOC(=O)c1ccc2ncc(C(=O)OCC)c(Nc3ccc(C)c(Br)c3)c2c1 | 39% (active)
Cc1ccc(N2CC(NC(=O)c3cc4ccccc4o3)CC2=O)cc1 (centres undefined) | 99% (inactive)
CCOc1ccccc1C(=O)Nc1cc2c(cc1N1CCOCC1)n(C)c(=O)n2C | 77% (inactive)
Cc1ccc(Cl)cc1NC(=O)COCc1cc(-c2ccco2)on1 | 83% (inactive)
CCOc1ccccc1N1CC(c2nc3ccccc3n2CCCCOc2cc(C)ccc2C)CC1=O (centres undefined) | 47% (active)
Cc1ccc2oc(=O)n(CCCOc3ccc(Cl)cc3)c2c1 | -3% (active)
Cc1ccc(OCCCCn2nnc3sc4c(c3c2=O)CCCC4)cc1 | 48% (active)
COc1cc(OC)cc(-n2c(=O)c3ccccc3n(Cc3ccccc3C#N)c2=O)c1 | 128% (inactive)
CC(=O)c1ccc(C(=O)N(Cc2cccnc2)c2nc3c(C)c(C)ccc3s2)cc1 | -1% (active)
Cc1ccc(-c2nc(CS(=O)(=O)CC(=O)NC(C)CCc3ccccc3)c(C)o2)cc1 (centres undefined) | 63% (inactive)
CC(C)c1ccc(NC(=O)CCS(=O)(=O)c2ccc(Br)s2)cc1 | 114% (inactive)
COc1ccc(OCC(=O)Nc2cc(-c3ccccc3F)nn2-c2ccccc2)cc1 | 92% (inactive)
